Measurements: the supplement of paper PMC9694430
Values joined by “and” are separate entries in the source; they are usually repeats but may differ in a detail not shown here. Equal values may be shown once.

Columns and labels:
Test in all cases: thermal shift delta Tm vs DMSO control; higher = stronger stabilization (binding)
Details in all cases: 12.5 µM; protein concentration 2 µM
LOC_OS01G57100-cb003 = tested on: LOC_OS01G57100-cb003
Summary of the method: (§1)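 Purified, E. coli-expressed rice kinase domain constructs were tested by differential scanning fluorimetry in 96-well plates: 19.5 μl of 2 μM kinase in 100 mM potassium phosphate pH 7.5, 150 mM NaCl, 10% glycerol, 5 × SYPRO Orange, plus compound in DMSO. Fluorescence was read from 25°C to 95°C at 0.05°C/s. Melting temperatures came from Boltzmann fits, and the shift is the triplicate mean relative to protein with DMSO alone.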

LOC_OS01G60330-cb001 = tested on: LOC_OS01G60330-cb001
Summary of the method: as §1

LOC_OS01G60700-cb002 = tested on: LOC_OS01G60700-cb002
Summary of the method: as §1

LOC_OS01G63280-cb003 = tested on: LOC_OS01G63280-cb003
Summary of the method: as §1

LOC_OS01G67340-cb003 = tested on: LOC_OS01G67340-cb003
Summary of the method: as §1

LOC_OS01G70970-cb002 = tested on: LOC_OS01G70970-cb002
Summary of the method: as §1

LOC_OS02G07810-cb001 = tested on: LOC_OS02G07810-cb001
Summary of the method: as §1

LOC_OS02G08530-cb003 = tested on: LOC_OS02G08530-cb003
Summary of the method: as §1

LOC_OS02G14120-cb001 = tested on: LOC_OS02G14120-cb001
Summary of the method: as §1

LOC_OS02G17970-cb001 = tested on: LOC_OS02G17970-cb001
Summary of the method: as §1

Compound	thermal shift delta Tm (LOC_OS01G57100-cb003)	thermal shift delta Tm (LOC_OS01G60330-cb001)	thermal shift delta Tm (LOC_OS01G60700-cb002)	thermal shift delta Tm (LOC_OS01G63280-cb003)	thermal shift delta Tm (LOC_OS01G67340-cb003)	thermal shift delta Tm (LOC_OS01G70970-cb002)	thermal shift delta Tm (LOC_OS02G07810-cb001)	thermal shift delta Tm (LOC_OS02G08530-cb003)	thermal shift delta Tm (LOC_OS02G14120-cb001)	thermal shift delta Tm (LOC_OS02G17970-cb001)
C=CC(=O)Nc1ccc(CN2C(=O)N(c3cc(OC)cc(OC)c3)Cc3cnc(Nc4ccc(N5CCN(C)CC5)cc4)nc32)cc1	3.1 °C	0.63 °C	2.43 °C	0.9 °C	0.61 °C	1.17 °C	1.48 °C	1.77 °C	2.28 °C	1.39 °C
CC(C)NC(=O)C1CCC(n2c(NC(=O)c3ccc(F)cc3)nc3ccc(CN4CCC(C(C)(C)O)CC4)cc32)CC1 (stereo not given) [Belizatinib (TSR-011)]	0.68 °C	1.95 °C	0.11 °C	0.25 °C	2.85 °C	6.79 °C	-0.66 °C	5.19 °C	4.13 °C	-0.03 °C
CN(C)Cc1cccc(N=C(c2ccccc2)c2c(O)[nH]c3cc(C(=O)N(C)C)ccc23)c1	0.86 °C	0.56 °C	0.46 °C	0.74 °C	0.8 °C	0.24 °C	1.05 °C	0.71 °C	1.17 °C	1.25 °C
O=C(c1ccc(F)c(F)c1Nc1ccc(I)cc1F)N1CC(O)([C@@H]2CCCCN2)C1 [Cobimetinib (GDC-0973, RG7420)]	2.49 °C	0.82 °C	1.16 °C	0.52 °C	0.36 °C	0.54 °C	0.48 °C	1.02 °C	1.18 °C	0.97 °C
CO[C@H]1C[C@@H]2CC[C@@H](C)[C@@](O)(O2)C(=O)C(=O)N2CCCC[C@H]2C(=O)O[C@H]([C@H](C)C[C@@H]2CC[C@@H](OCCO)[C@H](OC)C2)CC(=O)[C@H](C)/C=C(\C)[C@@H](O)[C@@H](OC)C(=O)[C@H](C)C[C@H](C)/C=C/C=C/C=C/1C [Everolimus (RAD001)]	0.99 °C	1.72 °C	0.6 °C	0.26 °C	-0.17 °C	-0.1 °C	0.75 °C	0.55 °C	1.17 °C	0.76 °C
C=CC(=O)Nc1cccc(Oc2nc(Nc3ccc(N4CCN(C)CC4)cc3)nc3ccsc23)c1	2.41 °C	0.93 °C	3.14 °C	0.86 °C	0.85 °C	1.8 °C	1.13 °C	2.66 °C	3.63 °C	2.18 °C
Cc1cc([C@@H](C)Nc2ccccc2C(=O)O)c2nc(N3CCOCC3)cc(=O)n2c1	1.15 °C	0.75 °C	0.5 °C	0.68 °C	-0.15 °C	0 °C	1.33 °C	0.42 °C	-0.15 °C	0.98 °C
N#Cc1ccc2[nH]c(O)c(-c3ccc(CN4CCOCC4)cn3)c2c1	-0.18 °C	0.88 °C	1.33 °C	0.3 °C	-0.02 °C	0.56 °C	0.82 °C	1.04 °C	-0.04 °C	0.51 °C
CC(C)(O)CC(=O)NCCn1ccc2ncnc(Nc3ccc(Oc4cccc(C(F)(F)F)c4)c(Cl)c3)c21	2.91 °C	5.27 °C	0.11 °C	1.26 °C	1.33 °C	1.03 °C	1.53 °C	0.93 °C	1.51 °C	0.83 °C
CC(C)c1cnn2c(NCc3ccccc3)cc(NCCCCCCN)nc12	0.82 °C	0.42 °C	0.03 °C	0.24 °C	-0.22 °C	0.19 °C	0.44 °C	0.66 °C	-0.59 °C	0.24 °C
Cc1ccc(C(=O)Nc2cccc(C(F)(F)F)c2)cc1Nc1nc(-c2cccnc2)nc2c1cnn2C	2.35 °C	2.86 °C	1.11 °C	0.24 °C	0.79 °C	0.92 °C	1.8 °C	1.77 °C	0.87 °C	2.02 °C
CN(c1ncccc1CNc1nc(Nc2ccc3c(c2)CC(=O)N3)ncc1C(F)(F)F)S(C)(=O)=O	1.74 °C and 1.7 °C	2.27 °C and 2.55 °C	0.88 °C and 1.26 °C	2.29 °C and 3.24 °C	1.9 °C and 2.14 °C	6.41 °C and 7.59 °C	0.34 °C and 0.67 °C	1.99 °C and 2.23 °C	4.47 °C and 5.67 °C	0.58 °C and 1.27 °C
C=C(C)[C@@H]1CC[C@]2(C)CC[C@]3(C)[C@H](CC[C@@H]4[C@@]5(C)CC[C@H](O)C(C)(C)[C@@H]5CC[C@]43C)[C@@H]12 [Lupeol]	0.67 °C	-0.59 °C	0.65 °C	0.13 °C	0.51 °C	-0.32 °C	1 °C	0.21 °C	-0.18 °C	-0.66 °C
COc1ccc2[nH]cc(/C=C3\C(=O)Nc4ccc(NC(=O)CCN5CCCCC5)cc43)c2c1	0.21 °C	1.51 °C	1.62 °C	1.06 °C	1.09 °C	0.85 °C	0.83 °C	1.82 °C	1.59 °C	1.88 °C
COc1c(C)c(C(=O)c2ccc(N)c(C(=O)O)c2)n2ccccc12	1.57 °C	0.95 °C	1.12 °C	-0.1 °C	-0.08 °C	0.36 °C	0.92 °C	0.95 °C	-0.55 °C	1.28 °C
COC(=O)N[C@@H](C)CNc1nccc(-c2cn(C(C)C)nc2-c2cc(Cl)cc(NS(C)(=O)=O)c2F)n1 [Encorafenib (LGX818)]	1.3 °C	0.6 °C	1.13 °C	16.6 °C	0.27 °C	0.24 °C	0.09 °C	0.83 °C	1.23 °C	0.55 °C
Cn1cc(-c2ccc3ncc(Cc4ccc5ncccc5c4)n3n2)cn1	0.9 °C	1.91 °C	0.96 °C	0.15 °C	0.76 °C	0.25 °C	1.07 °C	1.43 °C	2.22 °C	0.32 °C
